Test results from PubChem BioAssay AID463173 (ICCB-Longwood Screening Facility, Harvard Medical School, 2010).
The whole screen tested about 52,000 compounds, of which about 4,300 (8.3%) were called active. Rule as the data show it: active = survival mostly below about 52% (no sharp cut-off); inactive = mostly above about 56%. Shown is part of a subset that was picked to be rich in actives.

system: DeltatarO mutant; assay: S. aureus survival, RN4220 and DeltatarO strains – OD600, teichoic acid synthesis inhibitors, primary screen (AID 463173); details: S. aureus RN4220 wild type/DeltatarO growth, OD600, 18 h, active compounds read low, screened at 18.75 µg/mL (by protocol)

Compound	survival
CC(=O)N1CCc2c(sc(NC(=O)CSc3ccc(F)cc3)c2-c2nc3ccccc3s2)C1	108% (inactive)
Cc1ccc(C(C)C)c(OCC(=O)Nc2ccc(-c3nc4ncccc4o3)cc2C)c1	54% (inactive)
CCCc1nn2c(=O)cc(COC(=O)c3ccc(NC(=O)c4cccs4)cc3)nc2s1	69% (inactive)
Fc1ccc(-c2cn3ccccc3n2)cc1	74% (inactive)
O=C(Nc1ccc(F)cc1Cl)n1ncc2cc(Cl)ccc21	13% (active)
Cc1ccc(Cn2c(C)c3cnn(CC(=O)N4CCN(c5ccc(F)cc5)CC4)c(=O)c3c2C)cc1	71% (inactive)
CCn1c(C)c(C)c2cc(C(=O)NCc3ccc(OC)cc3OC)ccc21	70% (inactive)
Cc1cccc(C(=O)Nc2nnc(S(=O)(=O)N3c4ccccc4CC3C)s2)c1 (centres undefined)	16% (active)
COc1ccc(N2CCN(c3oc(-c4ccc(COc5cccc(C)c5)o4)nc3C#N)CC2)cc1	102% (inactive)
CCOC(=O)Cn1c(=O)n(CC2CCCO2)c2nc(-c3ccc(C)cc3)nc(C(N)=O)c21 (centres undefined)	67% (inactive)
COc1ccc(S(=O)(=O)N2CCC(c3nc4ccccc4s3)CC2)cc1OC	86% (inactive)
CCOC(=O)c1c(S(=O)(=O)NCC(=O)Nc2ccc(C)c(N(C)C)c2)c(C)n(C)c1C	79% (inactive)
COc1ccc(CCNC(=O)c2cc3c(s2)-c2c(C)cccc2OC3)c(OC)c1	85% (inactive)
Cc1ccc2onc(CC(=O)N3CCN(c4ccc(Cl)cc4)CC3)c2c1	30% (active)
CC(C)c1nnc(N2C(=O)c3oc4ccccc4c(=O)c3C2c2ccccc2F)s1 (centres undefined)	64% (inactive)
Cc1nc2cc(C(F)(F)F)ccc2n1C1CCN(CC(=O)N2CCCC2)CC1	109% (inactive)
O=C(O)CCc1ccc(-c2ccc(F)cc2)n1CCC(=O)O	103% (inactive)
CCN(c1ccccc1)S(=O)(=O)c1c(C)nc2scc(C)n2c1=O	66% (inactive)
CC(=O)c1ccc(NC(=O)C(C)n2nc(-c3ccccc3)ccc2=O)cc1 (centres undefined)	32% (active)
CCN(CC)C(=O)c1sc2c(c1C)c(=O)n(-c1ccc(C)c(C)c1)c(=O)n2Cc1cc(=O)n2ccccc2n1	84% (inactive)
CCOC(=O)CC(=O)CSc1nc2ccsc2c(=O)n1Cc1ccccc1	118% (inactive)

Compound	survival
Cc1cc2c(cc1S(=O)(=O)CCC(=O)N1CCC(C)CC1)OCC(=O)N2	102% (inactive)
Cc1nc(SCc2cccc(Cl)c2)nc2c1CCCC2	-2% (active)
CCn1c(C(=O)Nc2ccccc2C(=O)OC)cc2sc(Cl)cc21	31% (active)
CCN(C(=O)CSc1nc2ccccc2n1Cc1ccc(F)cc1Cl)c1ccccc1	77% (inactive)
CCOC(=O)c1cnc2cc(C(F)(F)F)ccc2c1Nc1ccc(F)cc1F	2% (active)
COc1ccc(-n2ccn(CC(=O)Nc3ccc(C)cc3C)c(=O)c2=O)cc1	79% (inactive)
CCN(CC)c1ccc2cc(-c3nc(-c4ccc(Cl)cc4Cl)cs3)c(=O)oc2c1	37% (active)
CCOc1ccc(Cn2c(CNS(=O)(=O)c3ccc(CC)cc3)nc3cccnc32)cc1	95% (inactive)
CCOC(=O)c1cc(-c2ccc(F)cc2)n(CC(=O)NC2CCCCCC2)c1C	76% (inactive)
CC(C)NC(=O)C1CCN(S(C)(=O)=O)CC1	93% (inactive)
O=C(CSc1ccccc1)Nc1c[nH]c(=O)[nH]c1=O	78% (inactive)
Cc1nc2ccccc2c2nc(N)nn12	85% (inactive)
COc1ccc(OC)c(NC(=O)c2cc3cccc(OC)c3oc2=O)c1	77% (inactive)
CCOC(=O)c1ccccc1NC(=O)CSc1nnc(CC)n2c1cc1occc12	63% (inactive)
COc1cc(CN(C(=O)Nc2cccc(Cl)c2)c2ccccn2)cc(OC)c1OC	68% (inactive)
CCc1ccc(S(=O)(=O)c2nnn3c2nc(N(C)Cc2ccccc2)c2cc(Cl)ccc23)cc1	82% (inactive)
Cc1ccc(CCNc2nc3c(S(=O)(=O)c4ccc(C)cc4)nnn3c3ccsc23)cc1	108% (inactive)
Cc1ccc(Cl)cc1NC(=O)Cn1c(=O)n(Cc2ccccc2)c(=O)c2oc3ccccc3c21	81% (inactive)
COc1cccc(CNC(=O)c2ccc(Cn3c(SCc4ccccc4)nc4cccnc43)cc2)c1	74% (inactive)
O=C(c1cc2c(s1)-c1ccccc1OC2)N1CCN(c2ccccc2F)CC1	41% (active)
COc1ccc(S(=O)(=O)NCC(c2ccc(N(C)C)cc2)N2CCc3ccccc32)cc1 (centres undefined)	78% (inactive)

Compound	survival
O=C(Nc1ccc(N2CCOCC2)c(C(=O)O)c1)c1ccc(Br)cc1	8% (active)
CCOC(=O)c1cnn2c(C(F)(F)F)cc(-c3ccc(Br)cc3)nc12	102% (inactive)
Cc1cc(Cl)ccc1NC(=O)CS(=O)(=O)c1cccc2nsnc12	125% (inactive)
Cc1ccc(NC(=O)/C(C#N)=C/c2ccc(C)o2)cc1	79% (inactive)
CCCN1C(C(=O)c2ccccc2)=C(OC(=O)c2ccc(OC)cc2)c2ccccc2S1(=O)=O	56% (inactive)
CCN(Cc1nc(-c2ccc(OC)cc2)oc1C)S(=O)(=O)c1ccc(C)cc1	95% (inactive)
COc1ccc(S(=O)(=O)N2CCN(c3cccc(C)c3C)CC2)c2ccccc12	152% (inactive)
CC(C)CCNC(=O)c1c2c(nc3ccccc13)C(=O)N(C1CCCCC1)C2	101% (inactive)
Cc1ccc(-c2nc3ncccc3o2)cc1NC(=O)c1ccc(-c2ccc(Cl)cc2)o1	35% (active)
COc1ccc(OC)c(NS(=O)(=O)c2ccc(-c3cc(C)no3)s2)c1	88% (inactive)
COc1ccc(C(=O)Nc2nnc(S(=O)(=O)N3CCC(C)CC3)s2)cc1OC	79% (inactive)
Cc1ccc(-n2nc(-c3ccccc3)c3cnc4cc5c(cc4c32)OCO5)cc1C	127% (inactive)
CC1CN(c2ccc(Cl)cc2)c2nc3c(c(=O)n(CC(=O)O)c(=O)n3C)n2C1 (centres undefined)	84% (inactive)
Cc1ccc(C)c(-c2ccc(=O)n(Cc3c(F)cccc3Cl)n2)c1	81% (inactive)
Cc1nnc2c(N3CCN(c4ccccc4)CC3)nc3ccc(C(=O)c4ccccc4)cc3n12	80% (inactive)
CN(CC(=O)NCc1ccccc1Cl)S(=O)(=O)c1ccc2c(c1)c(=O)n(C)c(=O)n2C	130% (inactive)
CC(C)Cc1nn2c(=O)cc(COC(=O)c3ccccc3NC(=O)c3ccccc3)nc2s1	117% (inactive)
Oc1ccccc1C1OCC(C2CC=CCC2)CO1 (centres undefined)	96% (inactive)
Cc1ccc2cc(CN(Cc3ccccc3)C(=O)C3CC3)c3nnnn3c2c1	100% (inactive)
CCOc1ccc(NS(=O)(=O)c2ccc3[nH]cc(C(=O)NCC4CCCO4)c(=O)c3c2)cc1 (centres undefined)	87% (inactive)
Cc1cc(C)cc(NS(=O)(=O)c2ccc3[nH]cc(C(=O)N4CCCCCC4)c(=O)c3c2)c1	85% (inactive)

Compound	survival
O=C(NC1CCCC1)C(c1ccccc1)N(C(=O)c1ccco1)C1CCCC1 (centres undefined)	79% (inactive)
COc1ccc(-n2nc(C(=O)N3CCN(c4ccc(F)cc4)CC3)c3c4ccccc4n(C)c3c2=O)cc1	69% (inactive)
CC(=O)Nc1ccc(NC(=O)CCSCCc2ccccn2)cc1	135% (inactive)
COc1ccc(CC(=O)Nc2ccc3nc(Nc4cccc(Cl)c4)cc(C)c3c2)cc1OC	46% (active)
Cc1cc(C)cc(NC(=O)CCCn2nc(C)c3c(C)n(-c4ccccc4)nc3c2=O)c1	80% (inactive)
CC(C)(Oc1ccc(Br)cc1)C(=O)Nc1cc(-c2nc3ccccc3[nH]2)ccc1Cl	76% (inactive)
CCc1cccc2sc(N3CCN(C(=O)c4cc5ccccc5cc4OC)CC3)nc12	119% (inactive)
CCc1ccc(NC(=O)CSc2nnc(-c3nonc3NC(C)=O)n2-c2ccccc2)cc1	43% (active)
CN(C)C(=O)c1ccc(NC(=O)Cn2nc(-c3ccccc3)c3ccccc3c2=O)cc1	39% (active)
Cc1cccc(-c2noc(-c3cc(C(C)C)[nH]n3)n2)c1	97% (inactive)
CC1=C(c2ccc(C)c(C)c2)S(=O)(=O)N=C1N1CCC(C(=O)N2CCCCC2)CC1	109% (inactive)
O=C(CSc1nc2ccccc2n1CC(=O)Nc1ccc(F)cc1F)Nc1ccc(F)cc1	89% (inactive)
O=C(Nc1c(C(=O)N2CCN(c3ccccc3F)CC2)oc2ccccc12)c1ccco1	69% (inactive)
CCn1c(C(=O)Nc2cc(C)cc(C)c2)cc2sc(Cl)cc21	109% (inactive)
Cn1c(=O)c2cc(C(=O)N3CCN(c4cccc(C(F)(F)F)c4)CC3)sc2c2ccccc21	92% (inactive)
COc1ccc(C(=O)NCC(c2cccnc2)N2CCc3ccccc32)cc1 (centres undefined)	46% (active)
CCc1ccc(C(=O)c2cn(CC(=O)Nc3ccc4c(c3)OCCO4)c3ccc(CC)cc3c2=O)cc1	72% (inactive)
COc1ccc(NC(=O)c2sc3nc(C)c(C(=O)Nc4ccc(C)cc4C)c(-c4ccc(C)o4)c3c2N)cc1	51% (inactive)
CCOC(=O)c1[nH]c2ccccc2c1NC(=O)c1cc(OC)cc(OC)c1	48% (active)
CCOC(=O)c1c(NC(=O)COc2ccccc2Br)sc2c1CCCCC2	40% (active)
CC(C)c1nn2c(=O)cc(COC(=O)C3CCCCC3)nc2s1	94% (inactive)
